TRPM1 prom inh – reduces MITF-dependent TRPM1 promoter luciferase signal; SK-MEL-5 TRPM1 promoter luciferase, 24 h; inhibition, % at 12.5 µM; 330,000 compounds, 0.83% hits;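 active = mean inhibition across replicates of 60% or more, whatever share of single replicates reaches that level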
Peg3 prom inh – inhibitors of Peg3 promoter. AID 588405. inhibition, % at 20 µM. 360,000 compounds, 1.7% hits. HeLa PEG-Prom luciferase reporter, luminescence, overnight;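 active = inhibition of at least 50% at 20 µM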
ABHD5 PLIN5 PPI – inhibitors of human ABHD5-perilipin-5 interaction; Q00G26+Q8WTS1; Split G. princeps luciferase complementation, luminescence, 4 h; inhibition, % at 4 µM; 360,000 compounds, 0.78% hits; AID 602281;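 active = inhibition above the mean inhibition across every tested compound plus 3 SD, cut at about 22% in these data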;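 also: 0% = DMSO only wells and the 100% control is not disclosed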
Target sequence (Q00G26 whole entry, looked up): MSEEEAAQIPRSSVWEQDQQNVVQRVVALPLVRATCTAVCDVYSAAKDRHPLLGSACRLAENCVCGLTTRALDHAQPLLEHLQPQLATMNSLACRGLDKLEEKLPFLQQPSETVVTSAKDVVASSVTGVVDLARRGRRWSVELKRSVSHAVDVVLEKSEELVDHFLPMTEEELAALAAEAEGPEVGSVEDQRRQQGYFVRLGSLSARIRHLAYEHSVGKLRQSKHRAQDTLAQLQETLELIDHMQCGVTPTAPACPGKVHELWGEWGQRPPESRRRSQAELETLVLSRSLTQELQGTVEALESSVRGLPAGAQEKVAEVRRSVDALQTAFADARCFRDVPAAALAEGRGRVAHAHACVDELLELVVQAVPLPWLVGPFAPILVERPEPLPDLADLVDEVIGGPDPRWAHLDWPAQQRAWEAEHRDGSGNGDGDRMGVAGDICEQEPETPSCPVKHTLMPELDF
Target sequence (Q8WTS1 whole entry, looked up): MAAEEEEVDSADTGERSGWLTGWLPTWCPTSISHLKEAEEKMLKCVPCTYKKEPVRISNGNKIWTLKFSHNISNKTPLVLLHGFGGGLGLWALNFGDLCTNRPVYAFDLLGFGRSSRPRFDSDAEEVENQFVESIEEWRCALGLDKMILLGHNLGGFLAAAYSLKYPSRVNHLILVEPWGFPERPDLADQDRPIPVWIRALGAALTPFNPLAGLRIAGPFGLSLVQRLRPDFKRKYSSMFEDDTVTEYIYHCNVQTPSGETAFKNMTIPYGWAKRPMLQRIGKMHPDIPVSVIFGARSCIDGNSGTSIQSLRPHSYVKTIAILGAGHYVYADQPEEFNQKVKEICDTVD
HIF-2a block – blocks HIF-2a reporter activity; 360,000 compounds, 0.72% hits; inhibition, % at 18.8 µM; 786-0 RCC cells HIF-2a reporter, luciferase luminescence, overnight;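 active = inhibition of the luminescence signal of 40% or more relative to plate controls, in a single-dose primary screen at 18.75 µM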
CF NFkB inh – blocks PAF-induced NF-kB reporter in cystic fibrosis cells. 360,000 compounds, 0.86% hits. AID 588850. inhibition, % at 5 µM. KKLEB NF-kB-GFP reporter, GFP fluorescence overnight;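 active = at least 50% inhibition at 5 µM, scaled per plate between neutral and stimulator controls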;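 also: PAF is a Pseudomonas aeruginosa culture filtrate used as stimulus; plate controls were PAF-stimulated DMSO wells for no effect and unstimulated DMSO wells for full effect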
KKLEB cytotox – CF airway cell cytotoxicity counter-screen | activity change (cytotoxicity), % at 5 µM | AID 602141 | 360,000 compounds, 0.36% hits | KKLEB CF airway cells viability, ATPlite luminescence, overnight; active compounds read low; cells stimulated with P. aeruginosa culture filtrate;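 active = corrected activity change at or below -50% at 5 µM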
Active calls of the source: *; nt = no result given. Most compounds without a hit are left out; they make up all but 3% or so of the library.

SMILES | TRPM1 prom inh | Peg3 prom inh | ABHD5 PLIN5 PPI | HIF-2a block | CF NFkB inh | KKLEB cytotox
Cc1cc(C)nc(Nc2nc(C(N)Cc3ccc(Cl)cc3)cs2)n1 (stereo unspecified) | nt | 92* | -5 | 10 | 11 | -2
O=C1C=C(NCCc2cc(Br)c(O)c(Br)c2)C(=O)c2ncccc21 | 109* | 93* | -35 | 9 | 76* | -33
Nc1[nH]nc2nc(N3CCCC3)nc(-c3ccccc3)c12 | 11 | 5 | -1 | 18 | 14 | -7
COc1cccc(-c2nc3c(c(SCC(=O)N4CCOCC4)n2)Cc2c(CO)cnc(C)c2O3)c1 | 16 | 59* | -2 | 3 | 38 | -11
COc1ccc(C(NC(=O)C2CCN(CCCOc3ccccc3)CC2)c2ccccn2)cc1 (stereo unspecified) | nt | 9 | 1 | 7 | -15 | 5
CN1CCN(C2Cc3cc(Cl)ccc3Sc3cc(F)ccc32)CC1 (stereo unspecified) | 3 | 91* | 10 | 8 | 26 | -7
COc1ccc(C(CNC(=O)Nc2cccc(C)c2)N2CCN(C)CC2)cc1 (stereo unspecified) | 2 | 0 | -3 | -7 | -7 | -6
C=CCSC(=S)NC1CCS(=O)(=O)C1 (stereo unspecified) | 69* | 48 | -13 | 31 | 37 | -7
CC1=C(CC(=O)c2ccccc2)C(=O)c2ccccc2C1=O | 66* | -132 | -5 | -159 | 77* | -38
COc1ccc(-n2c(C)cc(-c3csc(NC(=O)c4ccc(S(=O)(=O)N(C)C)cc4)n3)c2C)cc1 | 22 | 14 | 0 | 0 | 6 | 9
Cc1nc(Nc2nc(CSc3ccc(Cl)cc3)cc(=O)[nH]2)nc2ccccc12 | 7 | 13 | 0 | 6 | -1 | 2
CCOc1ccccc1Nc1nnc(SCc2nnc(-c3cc(OC)c(OC)c(OC)c3)o2)s1 | -9 | 65* | 12 | 2 | -4 | -2
COc1ccc(CNS(=O)(=O)c2ccc(-c3ccc(=O)[nH]n3)s2)cc1OC | -18 | -2 | 2 | 15 | -2 | 8
O=C(c1cc(C(=O)NCCc2ccccc2)c(=O)n(CCc2ccccc2)c1)c1cc(Cl)ccc1O | -7 | 52* | -2 | 10 | 36 | -24
CC(C)(C)C(=O)Nc1ccccc1C(=O)NCCC(=O)Nc1ccccc1 | -18 | -1 | -2 | -2 | 1 | -13
N#Cc1ccc(Nc2nc(-c3ccccc3)c(C(=O)c3ccccc3)s2)cc1 | nt | 61* | 4 | -97 | 15 | 12
COc1ccc(CNC(=O)C[C@H]2C(=O)N(CCc3ccccc3)C[C@@H]2Cc2ccccc2)cc1 | 8 | 11 | -4 | 8 | 7 | -8
CNc1nc(N/N=C/c2cc3c(cc2[N+](=O)[O-])OCO3)nc(Nc2ccccc2)n1 | 36 | 86* | 3 | -28 | 2 | -4
COc1ccc(C(=O)NC(=S)NNC(=O)[C@H]2C[C@@H]2c2ccccc2)cc1OC | -3 | 61* | 11 | 21 | 10 | -15
CC12CNCC(C)(CN(C(c3ccccc3)c3ccccc3)C1)C2 | 2 | 81* | 6 | -1 | 5 | -6
O=c1[nH]c2cc([N+](=O)[O-])ccc2c2cc(Br)ccc12 | nt | 1 | -5 | 7 | -66 | -4
CC1CCC(C(C)C)C(OC(=O)CSc2nccc(=O)[nH]2)C1 (stereo unspecified) | -7 | 2 | -13 | 5 | 10 | 5
CCC[C@@H](CN1CCC[C@H]1CN1C(N)=NC[C@H]1CC(C)C)N1C[C@@H](Cc2ccccc2)N(CCc2ccc(Cl)c(Cl)c2)C1=N | -12 | -17 | 23* | 4 | 21 | -14
O=C1c2cc3c(cc2CCC1c1ccc2c(c1)OCO2)OCO3 (stereo unspecified) | nt | -312 | -5 | -193 | -14 | 4
CN(CC(=O)Nc1cccc(F)c1)C(=O)c1cc(-c2cccs2)nn1-c1ccccc1 | 12 | 56* | -6 | 9 | -6 | 4
SMILES | TRPM1 prom inh | Peg3 prom inh | ABHD5 PLIN5 PPI | HIF-2a block | CF NFkB inh | KKLEB cytotox
COc1ccc(C2=NN(C(=O)CCC(=O)O)C(c3ccccc3OC)C2)cc1 (stereo unspecified) | 10 | -9 | -1 | 2 | -17 | 7
Cc1ccc(Sc2c(O)c3ccccc3n(C)c2=O)cc1 | -9 | 27 | 1 | 11 | -3 | 5
S=C(Nc1ccc(Cl)cc1)c1nc2ccccc2[nH]1 | -14 | -189 | -3 | -201 | -34 | -23
COc1cc(CNC(=O)Nc2nnc([C@@H]3C[C@H](O)[C@@H](CO)O3)s2)cc(OC)c1OC | nt | 22 | 6 | 5 | 10 | -2
O=C1/C(=C/c2ccccc2O)SC(=S)N1Cc1cccnc1 | 27 | 108* | -27 | 7 | 51* | 0
CC(C)N(C(=O)[C@H]1C[C@H](CC(=O)NCc2cccc(C(F)(F)F)c2)C(=O)N2CCc3c([nH]c4cc(-c5ccco5)ccc34)[C@]12C)C(C)C | 10 | 16 | 22* | -3 | 16 | -7
O=S(=O)(NCC(c1ccco1)N1CCOCC1)c1ccc(Cl)cc1 (stereo unspecified) | -2 | 10 | -5 | 21 | 8 | 12
CC(NC(=O)C12CC3CC(CC(C3)C1)C2)C(=O)N/N=C/C1=C(N2CCOCC2)C(=C\c2cccc([N+](=O)[O-])c2)/CC1 (stereo unspecified) | 14 | 20 | 12 | 17 | 5 | -1
CCN1CCN(C(=O)c2cnn3c(C(F)F)cc(-c4ccc(C)cc4)nc23)CC1 | 10 | 8 | 1 | 9 | -12 | 1
COc1ccccc1CN(Cc1nc2ccccc2c(=O)[nH]1)S(=O)(=O)c1ccc2ccccc2c1 | 42 | 58* | -7 | 9 | 33 | -16
Cc1ccc(S(=O)(=O)N2CCN(CC(=O)N/N=C\c3ccc(Cl)c([N+](=O)[O-])c3)CC2)cc1 | -4 | 69* | 0 | 25 | -11 | -2
CCOC(=O)c1ccc(NC(=O)c2ccccc2[N+](=O)[O-])cc1 | -52 | -90 | 1 | -135 | -6 | -15
COC(=O)/C(=C(/F)Sc1cc(C)c(O)c(C)c1)C(F)(F)F | 24 | 63* | -21 | 8 | -4 | 1
Cc1cccc2cc3c(NC(=O)C(C)(C)C)nn(CC(C)C)c3nc12 | -2 | 18 | -12 | 28 | 8 | -4
O=[N+]([O-])c1cccc(S(=O)(=O)Nc2ccc(S(=O)(=O)N3CCCC3)cc2)c1 | -16 | 15 | 4 | 12 | 15 | -5
Cc1ccccc1N=Nc1ccc(O)c2ncccc12 | 76* | 22 | 6 | 1 | -9 | 10
COC(=O)c1ccccc1Sc1ncnc2onc(C)c12 | 6 | 101* | 5 | 13 | 38 | 0
